Source: PMC7862700, “An all-to-all approach to the identification of sequence-specific readers for epigenetic DNA modifications on cytosine”

Experiments:
Assay in all cases: DAPPL (digital affinity profiling via proximity ligation, sequencing); 10 mM Tris-HCl pH 7.5, 50 mM NaCl, 1 mM DTT, 4% glycerol, room temperature, 30 min; GST-TFs on glutathione beads, 16-mer random dsDNA library, 0.1% formaldehyde crosslink after washing; high values mean tight binding
FEV = target: T1, FEV (Homo sapiens, UniProt Q99581 1-238); details: protein: recombinant; tags: N-terminal GST; dsDNA, one strand shown
T1 sequence: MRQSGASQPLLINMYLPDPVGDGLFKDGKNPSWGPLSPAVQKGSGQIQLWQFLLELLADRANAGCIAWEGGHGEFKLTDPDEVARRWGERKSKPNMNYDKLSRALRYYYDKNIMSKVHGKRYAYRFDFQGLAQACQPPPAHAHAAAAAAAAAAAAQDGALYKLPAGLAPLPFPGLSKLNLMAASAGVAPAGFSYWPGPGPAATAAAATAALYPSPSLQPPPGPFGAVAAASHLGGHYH
Procedure, shortened: (§1)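 Yeast served to express human transcription factors as GST fusions, which were then captured on glutathione beads and labelled with DNA barcodes. Pooled with a tag-only sample, they were incubated with 200 nmole of a 16-mer random double-stranded DNA library for 30 min at room temperature in Tris/NaCl/DTT/glycerol buffer, washed, crosslinked with 0.1% formaldehyde, ligated by proximity, amplified by PCR and sequenced. Dividing each hexamer's read frequency for a factor by its frequency for the tag-only sample gives the binding signal.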

ETV5 = ETV5 (Homo sapiens, UniProt P41161 1-510); details: protein: recombinant; tags: N-terminal GST; dsDNA, one strand shown
Procedure, shortened: as §1

HSF1 = HSF1 (Homo sapiens, UniProt Q00613 1-529); details: protein: recombinant; tags: N-terminal GST; chain copies: 3; dsDNA, one strand shown
Procedure, shortened: as §1

SPIC = target: T2, SPIC (Homo sapiens, UniProt Q8N5J4 1-248); details: protein: recombinant; tags: N-terminal GST; dsDNA, one strand shown
T2 sequence: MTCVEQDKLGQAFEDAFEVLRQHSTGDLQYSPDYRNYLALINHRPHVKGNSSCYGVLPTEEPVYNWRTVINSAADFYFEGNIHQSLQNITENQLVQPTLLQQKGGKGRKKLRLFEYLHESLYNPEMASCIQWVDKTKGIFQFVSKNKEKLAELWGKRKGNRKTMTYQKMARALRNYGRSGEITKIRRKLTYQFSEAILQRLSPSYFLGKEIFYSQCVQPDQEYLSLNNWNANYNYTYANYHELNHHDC
Procedure, shortened: as §1

ELF4 = ELF4 (Homo sapiens, UniProt Q99607 1-663); details: protein: recombinant; tags: N-terminal GST; dsDNA, one strand shown
Procedure, shortened: as §1

ELK4 = target: T3, ELK4 (Homo sapiens, UniProt P28324-2 1-405); details: protein: recombinant; tags: N-terminal GST; dsDNA, one strand shown
T3 sequence: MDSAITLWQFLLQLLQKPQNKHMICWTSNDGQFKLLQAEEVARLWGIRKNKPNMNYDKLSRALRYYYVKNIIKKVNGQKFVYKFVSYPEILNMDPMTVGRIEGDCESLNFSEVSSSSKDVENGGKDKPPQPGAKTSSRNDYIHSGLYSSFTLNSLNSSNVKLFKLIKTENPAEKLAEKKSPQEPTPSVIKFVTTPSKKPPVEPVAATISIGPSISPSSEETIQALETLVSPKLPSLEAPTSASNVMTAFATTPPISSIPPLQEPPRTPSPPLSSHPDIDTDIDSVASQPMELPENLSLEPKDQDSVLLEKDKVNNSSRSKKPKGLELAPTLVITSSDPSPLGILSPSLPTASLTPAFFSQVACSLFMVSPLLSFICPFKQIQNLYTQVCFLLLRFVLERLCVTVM
Procedure, shortened: as §1

ETV2 = target: T4, ETV2 (Homo sapiens, UniProt O00321 1-342); details: protein: recombinant; tags: N-terminal GST; dsDNA, one strand shown
T4 sequence: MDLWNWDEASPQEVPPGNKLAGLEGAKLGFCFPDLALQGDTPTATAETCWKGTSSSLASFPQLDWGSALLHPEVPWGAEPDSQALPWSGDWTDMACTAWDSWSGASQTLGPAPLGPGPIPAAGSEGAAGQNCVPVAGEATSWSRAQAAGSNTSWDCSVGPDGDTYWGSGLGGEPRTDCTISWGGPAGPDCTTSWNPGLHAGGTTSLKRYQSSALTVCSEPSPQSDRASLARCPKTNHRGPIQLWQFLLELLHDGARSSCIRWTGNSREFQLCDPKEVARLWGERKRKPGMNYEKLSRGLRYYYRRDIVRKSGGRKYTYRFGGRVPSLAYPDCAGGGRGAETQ
Procedure, shortened: as §1

ELF3 = target: T5, ELF3 (Homo sapiens, UniProt P78545 1-371); details: protein: recombinant; tags: N-terminal GST; dsDNA, one strand shown
T5 sequence: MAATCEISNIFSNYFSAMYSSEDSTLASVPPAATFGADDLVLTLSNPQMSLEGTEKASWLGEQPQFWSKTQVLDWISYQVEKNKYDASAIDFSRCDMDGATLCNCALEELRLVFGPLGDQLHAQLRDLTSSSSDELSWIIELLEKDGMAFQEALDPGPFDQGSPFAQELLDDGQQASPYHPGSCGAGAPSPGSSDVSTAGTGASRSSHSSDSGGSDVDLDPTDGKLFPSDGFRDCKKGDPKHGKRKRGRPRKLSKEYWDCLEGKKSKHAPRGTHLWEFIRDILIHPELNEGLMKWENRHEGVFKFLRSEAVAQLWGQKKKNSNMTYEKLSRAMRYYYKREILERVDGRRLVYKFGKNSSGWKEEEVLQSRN
Procedure, shortened: as §1

CRX = CRX (Homo sapiens, UniProt O43186 1-299); details: protein: recombinant; tags: N-terminal GST; dsDNA, one strand shown
Procedure, shortened: as §1

ETV1 = ETV1 (Homo sapiens, UniProt P50549 1-477); details: protein: recombinant; tags: N-terminal GST; dsDNA, one strand shown
Procedure, shortened: as §1

ERF = target: T6, ERF (Homo sapiens, UniProt P50548 1-548); details: protein: recombinant; tags: N-terminal GST; dsDNA, one strand shown
T6 sequence: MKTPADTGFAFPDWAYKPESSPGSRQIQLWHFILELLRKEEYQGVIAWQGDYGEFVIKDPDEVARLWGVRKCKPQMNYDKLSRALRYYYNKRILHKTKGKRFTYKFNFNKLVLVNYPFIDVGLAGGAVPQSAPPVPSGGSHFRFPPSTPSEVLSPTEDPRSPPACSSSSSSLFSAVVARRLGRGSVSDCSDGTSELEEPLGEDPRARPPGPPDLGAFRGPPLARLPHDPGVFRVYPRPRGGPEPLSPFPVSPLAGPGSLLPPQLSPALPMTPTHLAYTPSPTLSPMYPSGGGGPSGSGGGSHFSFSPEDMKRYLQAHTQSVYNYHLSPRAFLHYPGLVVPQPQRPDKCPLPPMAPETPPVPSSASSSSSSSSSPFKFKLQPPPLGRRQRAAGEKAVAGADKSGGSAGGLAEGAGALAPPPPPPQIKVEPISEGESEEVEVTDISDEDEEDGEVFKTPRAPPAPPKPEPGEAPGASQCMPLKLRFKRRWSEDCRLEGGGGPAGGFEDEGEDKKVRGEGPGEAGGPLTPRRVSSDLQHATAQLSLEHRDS
Procedure, shortened: as §1

ETV3L = target: T7, ETV3L (Homo sapiens, UniProt Q6ZN32 1-361); details: protein: recombinant; tags: N-terminal GST; dsDNA, one strand shown
T7 sequence: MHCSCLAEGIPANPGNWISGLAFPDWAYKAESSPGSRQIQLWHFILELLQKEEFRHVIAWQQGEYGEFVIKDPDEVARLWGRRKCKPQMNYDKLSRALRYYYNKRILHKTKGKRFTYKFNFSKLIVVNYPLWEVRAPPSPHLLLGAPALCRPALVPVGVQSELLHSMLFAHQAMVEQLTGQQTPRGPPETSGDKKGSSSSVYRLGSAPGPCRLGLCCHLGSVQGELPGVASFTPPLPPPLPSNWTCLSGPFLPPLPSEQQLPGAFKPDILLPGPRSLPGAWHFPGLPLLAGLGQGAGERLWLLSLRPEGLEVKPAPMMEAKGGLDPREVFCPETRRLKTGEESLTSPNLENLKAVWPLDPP
Procedure, shortened: as §1

ETS2 = target: T8, ETS2 (Homo sapiens, UniProt P15036 1-469); details: protein: recombinant; tags: N-terminal GST; dsDNA, one strand shown
T8 sequence: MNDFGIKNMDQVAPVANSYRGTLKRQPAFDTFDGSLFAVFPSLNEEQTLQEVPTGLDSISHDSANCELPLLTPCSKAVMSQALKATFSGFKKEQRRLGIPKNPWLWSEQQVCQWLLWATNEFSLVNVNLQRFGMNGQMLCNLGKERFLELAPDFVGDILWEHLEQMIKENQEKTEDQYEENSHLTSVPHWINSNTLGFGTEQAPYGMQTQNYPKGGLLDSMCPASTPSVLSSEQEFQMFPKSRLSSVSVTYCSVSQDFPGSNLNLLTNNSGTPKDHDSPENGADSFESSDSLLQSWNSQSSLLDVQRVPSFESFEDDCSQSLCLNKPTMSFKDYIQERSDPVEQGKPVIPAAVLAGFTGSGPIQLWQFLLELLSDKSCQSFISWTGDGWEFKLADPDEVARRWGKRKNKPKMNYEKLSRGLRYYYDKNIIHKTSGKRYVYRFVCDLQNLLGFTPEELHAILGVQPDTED
Procedure, shortened: as §1

SPDEF = target: T9, SPDEF (Homo sapiens, UniProt O95238 1-335); details: protein: recombinant; tags: N-terminal GST; dsDNA, one strand shown
T9 sequence: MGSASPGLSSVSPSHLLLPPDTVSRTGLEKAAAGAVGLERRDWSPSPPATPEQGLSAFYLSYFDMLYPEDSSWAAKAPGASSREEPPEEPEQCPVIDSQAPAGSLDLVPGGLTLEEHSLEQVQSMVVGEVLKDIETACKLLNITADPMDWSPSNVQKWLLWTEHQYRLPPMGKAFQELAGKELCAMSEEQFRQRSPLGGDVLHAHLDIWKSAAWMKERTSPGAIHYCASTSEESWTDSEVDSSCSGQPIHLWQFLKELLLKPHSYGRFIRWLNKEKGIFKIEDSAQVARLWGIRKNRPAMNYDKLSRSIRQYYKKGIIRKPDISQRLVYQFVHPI
Procedure, shortened: as §1

ETV7 = target: T10, ETV7 (Homo sapiens, UniProt Q9Y603 1-341); details: protein: recombinant; tags: N-terminal GST; dsDNA, one strand shown
T10 sequence: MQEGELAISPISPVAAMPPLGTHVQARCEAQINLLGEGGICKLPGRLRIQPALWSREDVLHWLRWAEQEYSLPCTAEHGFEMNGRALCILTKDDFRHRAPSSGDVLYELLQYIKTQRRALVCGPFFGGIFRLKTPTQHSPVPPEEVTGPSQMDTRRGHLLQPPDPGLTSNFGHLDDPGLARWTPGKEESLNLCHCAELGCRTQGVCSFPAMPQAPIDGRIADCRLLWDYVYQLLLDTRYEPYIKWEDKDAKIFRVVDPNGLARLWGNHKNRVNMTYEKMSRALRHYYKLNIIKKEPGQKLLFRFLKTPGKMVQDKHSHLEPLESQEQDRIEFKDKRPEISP
Procedure, shortened: as §1

ELF5 = target: T11, ELF5 (Homo sapiens, UniProt Q9UKW6-2 1-255); details: protein: recombinant; tags: N-terminal GST; dsDNA, one strand shown
T11 sequence: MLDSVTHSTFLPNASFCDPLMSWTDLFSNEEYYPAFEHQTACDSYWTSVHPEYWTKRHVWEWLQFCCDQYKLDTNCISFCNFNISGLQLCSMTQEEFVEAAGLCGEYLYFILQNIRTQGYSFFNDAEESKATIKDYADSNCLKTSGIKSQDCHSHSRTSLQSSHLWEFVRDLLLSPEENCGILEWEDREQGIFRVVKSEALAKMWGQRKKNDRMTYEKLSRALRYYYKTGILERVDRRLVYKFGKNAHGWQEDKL
Procedure, shortened: as §1

ETV3 = target: T12, ETV3 (Homo sapiens, UniProt P41162-2 1-143); details: protein: recombinant; tags: N-terminal GST; dsDNA, one strand shown
T12 sequence: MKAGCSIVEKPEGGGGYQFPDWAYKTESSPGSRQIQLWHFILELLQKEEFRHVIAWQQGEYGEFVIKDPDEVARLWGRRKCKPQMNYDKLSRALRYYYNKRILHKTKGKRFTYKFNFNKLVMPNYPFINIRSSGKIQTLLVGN
Procedure, shortened: as §1

ETV6 = ETV6 (Homo sapiens, UniProt P41212 1-452); details: protein: recombinant; tags: N-terminal GST; dsDNA, one strand shown
Procedure, shortened: as §1

Chain of CRX (O43186 whole entry): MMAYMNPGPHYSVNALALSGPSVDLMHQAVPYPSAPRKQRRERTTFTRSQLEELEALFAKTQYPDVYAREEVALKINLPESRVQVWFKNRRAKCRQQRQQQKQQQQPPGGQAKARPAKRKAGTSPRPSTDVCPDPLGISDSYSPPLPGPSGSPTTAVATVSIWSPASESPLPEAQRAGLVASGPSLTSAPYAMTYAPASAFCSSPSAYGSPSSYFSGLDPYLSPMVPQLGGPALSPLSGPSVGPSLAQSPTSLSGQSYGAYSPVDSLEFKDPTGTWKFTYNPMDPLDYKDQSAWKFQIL
Chain of ETV1 (P50549 whole entry): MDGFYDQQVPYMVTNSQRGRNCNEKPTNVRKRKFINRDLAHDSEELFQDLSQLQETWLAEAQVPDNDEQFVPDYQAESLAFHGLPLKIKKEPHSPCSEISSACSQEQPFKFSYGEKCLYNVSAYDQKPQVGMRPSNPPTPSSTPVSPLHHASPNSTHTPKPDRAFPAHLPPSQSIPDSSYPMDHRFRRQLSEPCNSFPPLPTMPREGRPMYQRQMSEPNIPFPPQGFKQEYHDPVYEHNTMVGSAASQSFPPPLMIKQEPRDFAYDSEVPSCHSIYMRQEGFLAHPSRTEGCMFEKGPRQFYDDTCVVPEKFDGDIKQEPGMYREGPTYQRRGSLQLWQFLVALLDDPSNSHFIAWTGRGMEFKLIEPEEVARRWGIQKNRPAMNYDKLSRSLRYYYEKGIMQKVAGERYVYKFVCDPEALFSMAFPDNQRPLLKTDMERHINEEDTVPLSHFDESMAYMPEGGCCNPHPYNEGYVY
Chain of ETV5 (P41161 whole entry): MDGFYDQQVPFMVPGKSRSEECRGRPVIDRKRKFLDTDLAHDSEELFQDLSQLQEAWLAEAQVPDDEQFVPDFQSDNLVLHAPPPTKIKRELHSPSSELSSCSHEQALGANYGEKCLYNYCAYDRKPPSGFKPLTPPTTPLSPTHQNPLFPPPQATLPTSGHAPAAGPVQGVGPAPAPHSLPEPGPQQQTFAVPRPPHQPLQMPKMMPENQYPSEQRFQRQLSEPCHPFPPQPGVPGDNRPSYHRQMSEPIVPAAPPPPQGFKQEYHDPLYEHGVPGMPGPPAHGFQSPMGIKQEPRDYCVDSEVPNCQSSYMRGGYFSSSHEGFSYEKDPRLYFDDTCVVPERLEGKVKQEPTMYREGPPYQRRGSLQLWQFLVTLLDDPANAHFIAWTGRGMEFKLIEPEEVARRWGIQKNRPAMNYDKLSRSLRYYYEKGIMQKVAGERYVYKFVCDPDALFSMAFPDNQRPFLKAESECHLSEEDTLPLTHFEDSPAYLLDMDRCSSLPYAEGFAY
Chain of ELF4 (Q99607 whole entry): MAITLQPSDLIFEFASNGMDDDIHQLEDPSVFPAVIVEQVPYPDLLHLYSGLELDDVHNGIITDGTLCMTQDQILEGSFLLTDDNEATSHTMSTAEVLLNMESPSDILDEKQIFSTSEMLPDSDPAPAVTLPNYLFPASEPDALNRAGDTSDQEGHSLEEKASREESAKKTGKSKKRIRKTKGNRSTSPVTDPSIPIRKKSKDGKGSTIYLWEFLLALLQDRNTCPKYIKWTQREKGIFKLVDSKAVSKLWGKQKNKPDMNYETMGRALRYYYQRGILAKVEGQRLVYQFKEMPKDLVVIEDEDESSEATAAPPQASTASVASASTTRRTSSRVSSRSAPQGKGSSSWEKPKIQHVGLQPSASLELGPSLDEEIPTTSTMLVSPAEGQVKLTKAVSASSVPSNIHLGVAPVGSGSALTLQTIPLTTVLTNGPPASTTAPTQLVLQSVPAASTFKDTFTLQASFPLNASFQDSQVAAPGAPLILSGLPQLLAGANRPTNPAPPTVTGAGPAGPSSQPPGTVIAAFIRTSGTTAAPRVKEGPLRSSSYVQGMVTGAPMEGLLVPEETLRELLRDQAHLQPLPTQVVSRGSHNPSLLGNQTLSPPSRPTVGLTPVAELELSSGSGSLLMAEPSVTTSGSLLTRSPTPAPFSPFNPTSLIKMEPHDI
Chain of HSF1 (Q00613 whole entry): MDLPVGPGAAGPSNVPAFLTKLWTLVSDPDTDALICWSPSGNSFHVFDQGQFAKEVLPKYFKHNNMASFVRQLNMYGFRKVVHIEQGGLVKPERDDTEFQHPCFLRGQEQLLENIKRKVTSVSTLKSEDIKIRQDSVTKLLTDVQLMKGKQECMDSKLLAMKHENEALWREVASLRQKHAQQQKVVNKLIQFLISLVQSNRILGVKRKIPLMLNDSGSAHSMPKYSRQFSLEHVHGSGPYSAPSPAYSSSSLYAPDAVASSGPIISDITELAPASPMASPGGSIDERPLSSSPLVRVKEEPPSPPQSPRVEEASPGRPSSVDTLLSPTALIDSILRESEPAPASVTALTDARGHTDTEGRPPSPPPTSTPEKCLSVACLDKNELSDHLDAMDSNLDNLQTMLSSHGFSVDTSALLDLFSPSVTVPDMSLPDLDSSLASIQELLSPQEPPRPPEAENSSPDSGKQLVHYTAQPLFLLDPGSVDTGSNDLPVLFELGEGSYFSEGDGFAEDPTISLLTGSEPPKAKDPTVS
Chain of ETV6 (P41212 whole entry): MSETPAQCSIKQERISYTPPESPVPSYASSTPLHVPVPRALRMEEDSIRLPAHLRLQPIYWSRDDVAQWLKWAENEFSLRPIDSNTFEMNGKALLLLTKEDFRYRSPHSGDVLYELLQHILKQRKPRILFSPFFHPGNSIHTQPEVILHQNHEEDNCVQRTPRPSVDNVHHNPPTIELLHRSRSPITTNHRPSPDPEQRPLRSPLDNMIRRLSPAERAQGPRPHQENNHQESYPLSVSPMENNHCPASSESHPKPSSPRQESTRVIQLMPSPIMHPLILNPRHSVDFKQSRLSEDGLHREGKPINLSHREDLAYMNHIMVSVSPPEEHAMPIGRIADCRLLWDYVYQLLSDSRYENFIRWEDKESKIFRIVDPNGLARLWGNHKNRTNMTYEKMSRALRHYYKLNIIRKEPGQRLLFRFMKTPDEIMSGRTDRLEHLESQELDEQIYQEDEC

For ATGTAT, the binding signal (FEV) was 1.31 fold enrichment (6-mer frequency, TF over GST control), the binding signal (ETV5) was 1.33 fold enrichment (6-mer frequency, TF over GST control) and the binding signal (HSF1) was 1.18 fold enrichment (6-mer frequency, TF over GST control). The binding signal (SPIC) was 1.25 fold enrichment (6-mer frequency, TF over GST control), the binding signal (ELF4) was 1.43 fold enrichment (6-mer frequency, TF over GST control) and the binding signal (ELK4) was 1.57 fold enrichment (6-mer frequency, TF over GST control). For the same sequence, the binding signal (ETV2) was 1.3 fold enrichment (6-mer frequency, TF over GST control), the binding signal (ELF3) was 1.35 fold enrichment (6-mer frequency, TF over GST control) and the binding signal (CRX) was 1.24 fold enrichment (6-mer frequency, TF over GST control). The binding signal (ETV1) was 1.42 fold enrichment (6-mer frequency, TF over GST control), the binding signal (ERF) was 1.47 fold enrichment (6-mer frequency, TF over GST control) and the binding signal (ETV3L) was 1.48 fold enrichment (6-mer frequency, TF over GST control). For the same sequence, the binding signal (ETS2) was 1.34 fold enrichment (6-mer frequency, TF over GST control), the binding signal (SPDEF) was 1.65 fold enrichment (6-mer frequency, TF over GST control) and the binding signal (ETV7) was 1.47 fold enrichment (6-mer frequency, TF over GST control). For the same sequence, the binding signal (ELF5) was 1.31 fold enrichment (6-mer frequency, TF over GST control), the binding signal (ETV3) was 1.42 fold enrichment (6-mer frequency, TF over GST control) and the binding signal (ETV6) was 1.32 fold enrichment (6-mer frequency, TF over GST control).
